Assay outcomes as filed in PubChem.
Shown are actives, neighbours in structure and some others; about 6.9% of the full set was active somewhere.
KB-3-1 tox: KB-3-1 parental cell cytotoxicity; Potency, µM (highest dose often 46.1 µM), actives largely listed as cytotoxic; AID 1347075; 1.4% of 400,000 active; KB-3-1 viability, CellTiter-Glo ATP luminescence, 72 h; also: potency is read from the fitted curve at half-maximal effect; % is scaled to controls: 0 for no effect and ±100 for the full control effect; nearly all actives have a fitted effect of over 60% in size
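Multi-concentration cytotoxicity screen in KB-3-1 cells grown in DMEM lacking phenol red with 10% FBS. After 72 h at 37 °C with compound, ATP-dependent luminescence was recorded.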
MCF10A rereplic: DNA re-replication induction in MCF 10a cells | Potency, µM (doses to about 46.1 µM), for the others: at the highest dose activity, positive = re-replication, usual class: activators | 2.9% of 350,000 active | MCF 10A DNA re-replication, Hoechst nuclear intensity, 48 h | AID 624296; also: potency is read from the fitted curve at half-maximal effect; % of control where 0% means no effect; nearly all actives have a fitted effect of over 50% in size
Giardia killer: Giardia lamblia killing. 0.15% of 340,000 active. activity change, % at 7.66 µM, hits read low. Giardia lamblia trophozoite viability; in the data active = activity change below about -80%; inconclusive = between about -30% and that limit;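 also: parasites exposed to compound for two days anaerobically before the ATP read; % is scaled to controls: 0 for no effect and ±100 for the full control effect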
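Anaerobic 48 hrs incubation at 37 deg C of 100 trophozoites/well with test compounds; ATPLite 1-Step luminescence, 15-30 min RT, reports cellular ATP as viability.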
SW480 rereplic: inducers of DNA re-replication in SW480 colon cancer cells. SW480 DNA re-replication, Hoechst DNA content imaging, 48 h. Potency, µM (titrated, usually from 46.1 µM), for inactives: top-dose re-replication activation, actives largely listed as activators. 1.8% of 340,000 active. AID 624297; also: potency is read from the fitted curve at half-maximal effect; % of control where 0% means no effect; nearly all actives have a fitted effect of over 55% in size
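Readout is total intensity of Hoechst-stained nuclei, excited at 405 nm and collected at 500-530 nm. Compound treatment lasted 48 hr at 37 C in 5% CO2 before staining.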
KB-V1 cytotox: KB-V1 MDR subline cytotoxicity. KB-V1 MDR cells viability, CellTiter-Glo, 72 h. Potency, µM (top dose mostly 46.1 µM), most hits filed as cytotoxic. 3.4% of 400,000 active; also: potency is read from the fitted curve at half-maximal effect; % is scaled to controls: 0 for no effect and ±100 for the full control effect; nearly all actives have a fitted effect of over 60% in size
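Readout: CellTiter-Glo luminescence, 10 min after addition. Cells: KB-V1 MDR subline, 72 h at 37 degrees C with compound. Analysis: corrected, normalized data fitted to concentration-effect curves.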
S-ASM inh: blocks human secretory acid sphingomyelinase. placental ASM, HMU-PC fluorogenic substrate, 60 min. 0.006% of 340,000 active. AID 504937. P17405. Potency, µM (doses to about 57.5 µM), inactives show at the top dose activity change, negative = inhibition, hits mostly inhibitors; also: potency is read from the fitted curve at half-maximal effect
Target sequence (P17405 47-631 limits assumed): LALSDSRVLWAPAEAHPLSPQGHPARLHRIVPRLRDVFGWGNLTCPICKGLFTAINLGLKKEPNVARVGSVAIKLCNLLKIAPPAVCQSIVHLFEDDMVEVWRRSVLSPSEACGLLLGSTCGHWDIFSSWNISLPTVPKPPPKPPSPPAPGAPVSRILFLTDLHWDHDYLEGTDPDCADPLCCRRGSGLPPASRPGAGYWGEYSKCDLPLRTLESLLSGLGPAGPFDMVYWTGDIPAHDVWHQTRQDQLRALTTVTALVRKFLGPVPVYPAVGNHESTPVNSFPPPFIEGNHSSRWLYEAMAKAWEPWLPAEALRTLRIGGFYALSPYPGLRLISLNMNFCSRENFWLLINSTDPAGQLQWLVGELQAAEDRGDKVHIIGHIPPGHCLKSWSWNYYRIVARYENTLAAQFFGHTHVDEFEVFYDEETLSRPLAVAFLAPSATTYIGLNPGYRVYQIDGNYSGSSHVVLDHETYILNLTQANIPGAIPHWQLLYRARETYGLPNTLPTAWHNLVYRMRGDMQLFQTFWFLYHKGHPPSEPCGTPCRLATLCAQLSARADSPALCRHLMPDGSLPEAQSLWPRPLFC
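Steps: dispense placental human ASM, pin compound, wait 10 min at room temperature, add HMU-PC0 substrate at 9 uM final, incubate 60 min at 37 °C, add stop solution raising pH to 10, read fluorescence.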
Active calls of the source: *; i = inactive; ? = inconclusive; nt = no result given; ! = a repeat was not active; [ ] = remark or other dose. Unless noted, calls follow the shape of the dose curve; as a rule, active = well fitted curve in the direction sought with a large enough effect; inconclusive = small, poorly fitted or top-dose-only effect, or another doubt; inactive = no such curve, though single readings can be large; an effect the other way counts as inactive or inconclusive.

SMILES	KB-3-1 tox	MCF10A rereplic	Giardia killer	SW480 rereplic	KB-V1 cytotox	S-ASM inh
COc1ccc(C(=O)/C=C/C(=O)N(Cc2ccccc2)C(C(=O)NC2CCCCC2)c2ccncc2)c(O)c1 (configuration not stated)	i	1%	4	19%	0.92µM*	-4%
COc1cccc(C(=O)c2cn(CC(=O)NCc3ccccc3Cl)c3nc(C)ccc3c2=O)c1	i	nt	nt	nt	i	nt
COc1c(F)cc2[nH]c3c(c2c1F)CCNC3=O	i	-2%	-22	-20%[9.22 µM]	?	-1%
CCOC(=O)C1CCN(C(=O)C2CCN(S(=O)(=O)c3cc(Cl)ccc3Cl)CC2)CC1	i	-2%	-8	-3%	23µM*	0%
CCc1nn(C(C)C(=O)N(C)Cc2ccccc2)c(=O)c2cc3occc3n12 (configuration not stated)	i	0%	-15	-11%	i	-1%
COc1ccc(Nc2nc(N)c(C(=O)c3ccc(F)cc3)s2)cc1	?	2.6µM*	9	4.1µM*	1.3µM*	-14%
CCN1/C(=C/C(C)=C/c2sc3ccccc3[n+]2CC)Sc2ccccc21	0.73µM*	-7%	-6	30%	21µM*!	?
COc1ccc(CCNC(=O)COc2ccc(S(=O)(=O)NC3CCCCC3)cc2Cl)cc1OC	?	0%	1	15%	10µM*	-2%
CCc1ccc2[nH]c(=O)c(CN(Cc3cccs3)Cc3nnnn3Cc3ccccc3)cc2c1	?	nt	-20	nt	?	nt
CC(=O)c1sc2nc(C)cc(C)c2c1N	i	?	-7	?	i	i
Cc1cc(C)cc(Cn2c(C)c(C(=O)N(C)Cc3ccc(F)cc3)sc2=O)c1	i	nt	nt	nt	?	nt
CCCCCCc1nnc(NC(=O)OCC)s1	i	7%	2	-4%	16µM*	-3%
COc1ccc(CN(C(=O)Nc2ccccc2)c2ccccn2)cc1OC	i	nt	nt	nt	i	nt
CC(SCc1ccccc1)C(=O)Nc1ccc2c(c1)OCO2 (configuration not stated)	i	1%	-8	-9%	18µM*	2%
CCOc1ccccc1CNC(=O)c1ccc(Sc2ccc(Cl)cc2)c(NC(C)=O)c1	i	20%	7	?	18µM*	-2%
CCCCc1c(-c2ccccc2OC)ncn1CCc1cccc(OC)c1	?	nt	nt	nt	12µM*	nt
Cc1cc(C)cc(NC2=C(c3ccccc3)C(=O)c3ccccc32)c1	i	nt	nt	nt	?	nt
Brc1ccc(CSc2nnc(-c3cnccn3)n2Cc2ccco2)cc1	?	?	0	8%	9.2µM*	0%
CC(C)c1ccc(/C=C/C(=O)NC(=S)Nc2ccc(CN3CCOCC3)cc2)cc1	i	23µM*	-5	23%	?	-21%
O=C(Nc1cccc2cccnc12)C(Cl)(Cl)Cl	nt	nt	-8	nt	nt	nt
Cc1cc(N2CCCC(C(=O)Nc3ccc4c(c3)CCC4)C2)n2ncnc2n1 (configuration not stated)	?	4%	-5	2%	4.6µM*	-2%
Cc1sc2ncnc(N3CCCCC3)c2c1C	i	2%	8	-2%	i	0%
O=C(NCc1cccc(C(F)(F)F)c1)c1cccc2c1C(=O)c1ccc(N3CCC(Cc4ccccc4)CC3)cc1S2(=O)=O	i	5.8µM*	-9	13%	i	0%
c1ccc(CNc2nc(-c3ccccn3)nc3ccccc23)cc1	16µM*	13%	2	24%	i	-1%
COc1ccc(S(=O)(=O)N2CCCC2CNC(=O)C(=O)NCCc2ccccc2)cc1 (configuration not stated)	8.2µM*	?	7	?	4.6µM*	2%
SMILES	KB-3-1 tox	MCF10A rereplic	Giardia killer	SW480 rereplic	KB-V1 cytotox	S-ASM inh
CCc1ccc(C2Sc3ccccc3NC3=C2C(=O)c2ccccc23)cc1 (configuration not stated)	i	nt	nt	nt	?	nt
O=C(CSc1nnc(-c2ccc(O)cc2)o1)c1ccc(Br)cc1	i	nt	nt	nt	i	nt
NC(=O)c1sc2nc3c(c(-c4ccco4)c2c1N)CCC3	i	-15%	-16	7%	?	?
C[C@H](O)[C@@H]1CN2CCc3c([nH]c4ccc(-c5ccc6c(c5)OCO6)cc34)[C@@H]2C[C@@H]1N(C)C(=O)NC1CCCCC1	0.58µM*	nt	nt	nt	?	nt
O=C(Nc1ccc(Br)cc1)Nc1nc2c(s1)CCCCCC2	i	nt	nt	nt	i	nt
COc1cc(C)c(/C=C/C(C)=C/C=C/C(C)=C/C(=O)O)c(C)c1C	i	8.2µM*	-2	9%	i	-4%
O=C(CSc1nnnn1C1CC1)Nc1ccc(S(=O)(=O)N2CCOCC2)cc1	i	-2%	-12	?	i	3%
COc1ccc(OC)c(NC(=O)CSc2nc3n[nH]c(C)c3c(=N)n2-c2cccc(Cl)c2C)c1	?	27%	3	7%	?	-17%
Cc1ccc(-c2nc(Nc3cccc(C)c3)sc2CC(=O)O)cc1	i	21µM*	-4	?	i	3%
Cc1cccn2cc(COc3ccc(-c4ccccc4)cc3)nc12	i	16µM*	-17	-9%	?	-8%
O=C(Nc1ccccc1)N1CCc2ccccc21	i	13%	-6	8%	i	-1%
Nc1ncnc2oc(-c3ccco3)c(-c3ccco3)c12	i	6%	-1	-3%	21µM*	50%
COc1ccc(NC(=O)C2(C)CCN2Cc2ccc(OC)c3ccccc23)cc1OC (configuration not stated)	i	nt	nt	nt	i	nt
CC(C)OP(=O)(OC(C)C)C(Nc1ccccc1)c1ccc2c(c1)OCO2 (configuration not stated)	i	3%	17	-1%	i	-1%
Cc1ccc(C(=O)n2nc(C)c(S(=O)(=O)N3CCCCCC3)c2C)cc1C	i	nt	nt	nt	?	nt
O=C(Nc1ccc([N+](=O)[O-])cc1Cl)c1cc(Cl)cc(Cl)c1O	?	nt	-3	nt	?	nt
COc1cccc(C(=O)Nc2nc3ccc(S(=O)(=O)N4CCCC4)cc3s2)c1	13µM*	nt	nt	nt	?	nt
CCCCc1ccc(NC(=O)Cn2nnc3sc4c(c3c2=O)CCC(C)C4)cc1 (configuration not stated)	i	nt	nt	nt	i	nt
CC(C)CN(C)C(=O)CCc1nnc(Cc2ccc(-c3ccccc3)cc2)o1	i	0%	-29	-1%	i	-3%
COc1ccc(OC)c(C(=O)CN2C(=O)N(c3ccc(C)cc3)S(=O)(=O)c3ccccc32)c1	i	nt	nt	nt	i	nt
COc1ccc(NC(=O)COc2ccccc2C(=O)Nc2ccccc2)cc1	i	nt	nt	nt	i	nt
CCN(CC)S(=O)(=O)c1ccc(C(=O)Nc2nc3c(Cl)cc(Cl)cc3s2)cc1	21µM*	nt	nt	nt	i	nt
COC(=O)CNC(c1ccccc1)c1cc(Br)ccc1NS(=O)(=O)c1ccccc1 (configuration not stated)	i	-7%	7	-1%	i	1%
